PubChem BioAssay (NCATS)
Results filed as inconclusive are left out. The source made the active and inactive calls. Unless noted, the call rests on the fitted dose curve; in most records, active means well fitted cell-killing curve with a large enough effect; inconclusive means small, poorly fitted or top-dose-only effect; inactive means flat fitted curve, though single readings scatter.

Legend:
[1] = Cell Viability - LYMP2-006 (AID 978); further: on the % scale 0 is the no-effect control and ±100 the full control effect; nearly all actives have a fitted effect of over 60% in size
Outline: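 In this cytotoxicity screen, the human lymphoblastoid line grew in complete medium with test compounds for 24 hr at 37 C. Cellular ATP served as the viability signal.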

[2] = Cell Viability - LYMP2-007 (AID 979);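 further: cells exposed to compound for 24 h before reading; 0% = DMSO only and the negative end = 92 µM tetraoctylammonium bromide; nearly all actives have a fitted effect of over 60% in size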
Outline: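 Human lymphoblastoid cells (2500/well) were plated in complete medium, incubated 5 hr at 37 C, then exposed to compounds for 24 hr at 37 C. Intracellular ATP was read by CellTiter-Glo luminescence after 30 min at room temperature; AC50 from Hill fits.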

[3] = Cell Viability - LYMP2-008 (AID 980); further: on the % scale 0 is the no-effect control and ±100 the full control effect; nearly all actives have a fitted effect of over 60% in size
Outline: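 Human lymphoblastoid cells (2500/well) were plated, held 5 hr at 37 C, then exposed to compounds for 24 hr at 37 C in complete medium. Intracellular ATP was read by CellTiter-Glo luminescence; AC50 from Hill-fitted concentration-response.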

[4] = Cell Viability - LYMP2-010 (AID 981); further: on the % scale 0 is the no-effect control and ±100 the full control effect; nearly all actives have a fitted effect of over 55% in size
Outline: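 Human lymphoblastoid LYMP2-010 cells (2500/well) were preincubated 5 hr at 37 C, then exposed to compounds for 24 hr at 37 C in complete medium. Intracellular ATP was measured by CellTiter-Glo luminescence after 30 min at room temperature; AC50 from Hill-fitted concentration-response.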

[5] = Cell Viability - LYMP2-012 (AID 982);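 further: cellular ATP by luciferase luminescence where a drop means cytotoxicity; cells exposed to compound for one day before reading; 0% = DMSO only and full loss = 92 µM tetraoctylammonium bromide; nearly all actives have a fitted effect of over 55% in size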
[6] = Cell Viability - LYMP2-014 (AID 983);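 further: plate controls were DMSO only for no effect and 92 µM tetraoctylammonium bromide for full effect; nearly all actives have a fitted effect of over 50% in size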
Outline: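 Human lymphoblastoid cells (2500/well) were pre-incubated 5 hr at 37 C, then exposed to compounds in complete medium for 24 hr at 37 C. Intracellular ATP was read by CellTiter-Glo luminescence after 30 min at room temperature; AC50 from Hill fits.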

[7] = Cell Viability - LYMP2-016 (AID 984); further: on the % scale 0 is the no-effect control and ±100 the full control effect; nearly all actives have a fitted effect of over 55% in size
Outline: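 Concentration-dependent ATP depletion measured in LYMP2-016 lymphoblastoid cells, 24 h, 37 C; luciferase-based luminescent detection; Hill-equation AC50.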

[8] = Cell Viability - LYMP2-018 (AID 985);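 further: compound exposure lasted 24 hr at 37 °C; plate controls were DMSO only for no effect and tetraoctylammonium bromide at 92 µM for full effect; nearly all actives have a fitted effect of over 50% in size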
Outline: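 Human lymphoblastoid cells (2500/well) were pre-incubated 5 hr at 37 C, then exposed to compounds for 24 hr at 37 C in complete medium. Viability was read as intracellular ATP by CellTiter-Glo luminescence; AC50 values came from Hill-equation fits.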

[9] = Cell Viability - LYMP2-020 (AID 986);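 further: plate controls were DMSO only for no effect and tetraoctylammonium bromide at 92 µM for full effect; nearly all actives have a fitted effect of over 55% in size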
Outline: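 Human lymphoblastoid cells, 2500/well, were pre-incubated 5 hr at 37 C, then exposed to compounds for 24 hr at 37 C in complete medium. Intracellular ATP was read by CellTiter-Glo luminescence, and AC50 was derived by Hill fitting of concentration-response data.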

[10] = Cell Viability - LYMP2-022 (AID 987)
Outline: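 Human lymphoblastoid cells, 2500/well, preincubated 5 hr at 37 C, then exposed to compounds over a concentration range for 24 hr at 37 C in complete medium. Viability read as intracellular ATP by CellTiter-Glo luminescence after 30 min at room temperature; AC50 from Hill fits.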

[11] = Cell Viability - LYMP2-024 (AID 988);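 further: plate controls were DMSO only for no effect and 92 µM tetraoctylammonium bromide for full effect; nearly all actives have a fitted effect of over 60% in size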
Outline: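 Human lymphoblastoid cells (2500/well) in complete medium were preincubated 5 hr at 37 C, then exposed to compounds for 24 hr at 37 C. Intracellular ATP was read by CellTiter-Glo luminescence; AC50 from Hill-equation fits of concentration-response data.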

[12] = Cell Viability - LYMP2-026 (AID 989); further: on the % scale 0 is the no-effect control and ±100 the full control effect; nearly all actives have a fitted effect of over 50% in size
Outline: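 Human lymphoblastoid cells (2500/well) in complete medium were preincubated 5 hr at 37 C, then exposed to compounds for 24 hr at 37 C. Cellular ATP was read by CellTiter-Glo luminescence; AC50 from Hill-equation fits of concentration-response data.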

[13] = Cell Viability - LYMP1-002 - Assay at 24 hr (AID 993); further: on the % scale 0 is the no-effect control and ±100 the full control effect
Outline: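 Human lymphoblastoid LYMP1-002 cells, 2500/well in complete medium, were treated with compounds for 24 h at 37 C; intracellular ATP was read by CellTiter-Glo luminescence. AC50 values came from Hill-equation fits of qHTS concentration-response data.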

[14] = Cell Viability - LYMP1-002 - Assay at 40 hr (AID 994)
Outline: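 Human lymphoblastoid cells, 2500/well in complete medium, were preincubated 5 hr at 37 C, then exposed to compounds for 40 hr at 37 C. Intracellular ATP was read by CellTiter-Glo luminescence after 30 min at room temperature; AC50 from Hill-equation fits.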

[15] = qHTS Assay for Lipid Storage Modulators (AID 1519; calls by dose curve; on activity change, negative = inhibition: on the % scale 0 is the no-effect control and ±100 the full control effect); conditions: Drosophila S3 cells, BODIPY lipid droplet/cell ratio, laser cytometry, cells loaded with oleic acid
Outline: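 Cells seeded at 5,000 per well were treated with compounds over a concentration series and loaded with oleic acid (400 uM, as added). Lipid droplet fluorescence (488 nm excitation, 500-530 nm channel) was read by laser-scanning cytometry and normalized to 20 uM Triacsin C.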

[16] = qHTS Assay for Identification of Small Molecule Inducers of Hypoxia Response (AID 2120; active means well fitted curve in the direction sought with a large enough effect in the signal ratio, with a control signal flat, not every such curve was filed as active; the % refers to the signal ratio; further: 0% is about no effect)
Outline: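 HRE-beta-lactamase reporter in CellSensor HRE-bla ME-180 cells, 2500 cells/well in Opti-MEM with 0.5% dialyzed FBS; compounds tested as titration series, 17 h at 37 degrees C. CCF4 substrate 2.5 h at room temperature; AC50 from 460/530 nm ratio.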

[17] = target: Estrogen receptor (Homo sapiens) (UniProt P03372); experiment: qHTS assay for small molecule antagonists of estrogen receptor alpha signaling (AID 588513; active means well fitted curve in the direction sought with a large enough effect in the signal ratio, with a control signal flat, not every such curve was filed as active; the % refers to the signal ratio; further: on the % scale 0 is the no-effect control and ±100 the full control effect)
Chain of Estrogen receptor (Homo sapiens) (P03372 whole entry, looked up): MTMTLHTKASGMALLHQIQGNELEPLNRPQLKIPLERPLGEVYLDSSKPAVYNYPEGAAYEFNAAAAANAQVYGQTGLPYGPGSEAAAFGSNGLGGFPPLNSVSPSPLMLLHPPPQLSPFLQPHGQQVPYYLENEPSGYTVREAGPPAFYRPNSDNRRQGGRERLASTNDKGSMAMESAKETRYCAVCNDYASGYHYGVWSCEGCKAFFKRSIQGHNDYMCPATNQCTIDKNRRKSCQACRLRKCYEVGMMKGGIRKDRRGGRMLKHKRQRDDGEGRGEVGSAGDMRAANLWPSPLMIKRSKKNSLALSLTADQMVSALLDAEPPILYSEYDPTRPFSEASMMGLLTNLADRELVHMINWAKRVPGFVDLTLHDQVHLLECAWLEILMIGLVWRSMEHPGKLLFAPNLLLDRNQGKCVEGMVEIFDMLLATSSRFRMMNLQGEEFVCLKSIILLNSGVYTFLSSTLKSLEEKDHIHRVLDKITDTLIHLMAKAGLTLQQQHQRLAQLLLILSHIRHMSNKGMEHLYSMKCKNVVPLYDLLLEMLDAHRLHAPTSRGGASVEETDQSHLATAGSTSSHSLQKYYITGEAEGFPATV
Outline: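 Antagonist-mode qHTS in ER-alpha-UAS-bla HEK 293 cells: compound titration, 0.5nM estradiol for 18 h, CCF4 fluorescence, Hill-derived IC50.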

[18] = qHTS assay for small molecule antagonists of peroxisome proliferator-activated receptor delta signaling (AID 588535; active means well fitted inhibition curve with a large enough effect in the signal ratio, with a control signal flat, not every such curve was filed as active; the % refers to the signal ratio;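 on max response: cells co-treated with a PPAR-delta agonist as stimulator during compound exposure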); conditions: HEK293T PPARd-UAS-bla, beta-lactamase FRET ratio, 18 h; 460 nm channel
Outline: (§1)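 GeneBLAzer PPAR-delta-UAS-bla HEK293T cells in medium with 2% charcoal/dextran FBS were preincubated 5 hrs at 37 C, then given compounds, incubated 18 hrs at 37 C, and read by CCF4 beta-lactamase fluorescence; IC50 from Hill fits.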

[19] = target: Peroxisome proliferator-activated receptor delta (Homo sapiens) (UniProt Q03181); experiment: as above
Chain of Peroxisome proliferator-activated receptor delta (Homo sapiens) (Q03181 whole entry, looked up): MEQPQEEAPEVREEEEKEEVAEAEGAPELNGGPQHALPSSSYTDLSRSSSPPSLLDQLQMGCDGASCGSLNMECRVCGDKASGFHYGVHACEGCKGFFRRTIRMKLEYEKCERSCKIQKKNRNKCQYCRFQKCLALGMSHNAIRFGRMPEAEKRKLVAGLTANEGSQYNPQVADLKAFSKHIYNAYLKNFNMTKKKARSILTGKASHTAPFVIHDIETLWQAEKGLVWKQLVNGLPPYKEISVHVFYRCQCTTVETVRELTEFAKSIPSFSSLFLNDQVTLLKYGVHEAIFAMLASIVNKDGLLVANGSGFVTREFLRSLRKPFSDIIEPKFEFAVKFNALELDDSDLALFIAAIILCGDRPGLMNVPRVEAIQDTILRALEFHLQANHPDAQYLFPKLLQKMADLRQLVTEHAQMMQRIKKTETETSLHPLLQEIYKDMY
Outline: as §1

O=C(Nc1ccccc1)Nc1ccccc1
outcome [1]: inactive | outcome [2]: inactive | outcome [3]: inactive | outcome [4]: inactive | outcome [5]: inactive | outcome [6]: inactive | outcome [7]: inactive | outcome [8]: inactive | outcome [9]: inactive | outcome [10]: inactive | outcome [11]: inactive | outcome [12]: inactive | outcome [13]: inactive | outcome [14]: inactive | activity change, negative = inhibition ([15]; at 57.5 µM (top of the series)): 11.8% (inactive) | max response ([15]; measured here: cell count channel max response): -3.21% | max response ([15]; measured here: lipid channel max response): 11.7% | outcome [16]: inactive | outcome [17]: inactive | max response [18]: -7.95% | outcome [19]: inactive
